Screening results as filed in PubChem.
The list is not random: actives were taken first. Their share in the collection is about 4.1%.
NALP1 inh = blocks the NALP1 inflammasome reconstituted in yeast. S. cerevisiae NALP1/ASC/caspase-1 growth, X-gal OD620, 72 h. inhibition, % at 10 µM. 280,000 tested, 0.61% active; in the data active = inhibition mostly above about 24%, no sharp cut-off; inactive = mostly below about 32%
NLRP3 yeast inh = blocks the NALP3 inflammasome reconstituted in yeast; Yeast reconstituted NLRP3/ASC/caspase-1, beta-gal luminescence, 24 h; inhibition, % at 10 µM; 330,000 tested, 0.39% active;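 active = inhibition of 50% or more; inactive = inhibition below 50%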
tim23-1 inh = tim23-1 yeast growth inhibition | inhibition, % at 20 µM | 330,000 tested, 1.3% active | S. cerevisiae tim23-1 growth, BacTiter-Glo luminescence, 24 h;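 active = growth inhibition of the mutant yeast at or above 50%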;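 also: temperature-sensitive mutant grown at 25 °C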
TIM10 inh = inhibits growth of TIM10 yeast strain | S. cerevisiae TIM10 strain growth, BacTiter-Glo luminescence, 24 h | inhibition, % at 10 µM | 330,000 tested, 1.4% active;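 active = inhibition of 40% or more at the single tested concentration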;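 also: wild-type TIM10 isogenic control strain grown at permissive 25 °C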
tim10-1 inh = tim10-1 yeast growth inhibition; S. cerevisiae tim10-1 ts strain growth, BacTiter-Glo, 24 h; inhibition, % at 20 µM; 330,000 tested, 2.2% active; AID 463190;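 active = inhibition of at least 40%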;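 also: mutant grown at 25 °C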
PfHsp90 set2 = inhibits growth of yeast expressing Plasmodium falciparum Hsp90; S. cerevisiae expressing PfHsp90, BacTiter-Glo ATP, 48 h; yeast lacking PDR1 and PDR3 efflux regulators; inhibition, % at 9.4 µM; 310,000 tested, 0.32% active;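 active = every replicate shows inhibition above about 80%, whatever the replicate mean, limit read from the data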
tim23-1 conf = confirmation of tim23-1 mutant yeast growth inhibitors. shares compounds with tim23-1 inh. S. cerevisiae tim23-1 growth, BacTiter-Glo luminescence, 24 h. inhibition, % at 20 µM. 4,400 tested, 83% active;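 active = inhibition above about 39% in either of two replicate wells at 20 µM, limit read from the data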;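 also: temperature-sensitive tim23-1 mutant grown at 25 °C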
Large screens that a line does not name were inactive (follow-up assays come after a bar, where shown).

CCOc1ccc(NC(=O)c2cccc(NC(C)=O)c2)cc1S(=O)(=O)N1CCCC1	none (no result: NALP1 inh)
O=C(COc1ccc2ccccc2c1Br)Nc1cccnc1	tim23-1 inh 52 | tim23-1 conf inactive
Cc1c(CCOC(=O)C23CC4CC(CC(C)(C4)C2)C3)sc[n+]1CC(=O)c1ccccc1	tim23-1 inh 62 | tim23-1 conf inactive
COc1cc(NC(=O)CSc2nc(=O)n(CCN3CCOCC3)c3c2CCCC3)cc(OC)c1	none (no result: NALP1 inh, PfHsp90 set2)
Cc1c(N2C(=O)/C(=C\c3ccccc3O)SC2=S)c(=O)n(-c2ccccc2)n1C	tim23-1 inh 67 | tim23-1 conf 63
Cc1ccc(Nc2nc(Cl)c(C=O)s2)cc1Cl	tim23-1 inh 67 | tim23-1 conf 71
O=C1SC(c2ccccc2)=C/C1=C\N1CCCCC1	tim23-1 inh 63 | tim23-1 conf 39
CCc1nc2ccc(C(=O)NCCc3ccc(OC)c(OC)c3)cc2nc1CC	none
COc1ccc(Cl)cc1NC(=O)CN(C)C(=O)CCSc1ccc(C)cc1	none (no result: NALP1 inh)
CC(=O)c1ccc(NC(=O)c2ccc(S(=O)(=O)N3CCCC3)cc2)cc1	none
CCOc1ccc(-n2ccnc(SCC(=O)Nc3ccc(CC)cc3)c2=O)cc1	tim23-1 inh 56 (no result: NALP1 inh) | tim23-1 conf 53
Cc1cc(C)cc(N(C(C)C(=O)NC2CCCC2)S(C)(=O)=O)c1 (stereo not given)	tim23-1 inh 88 | tim23-1 conf inactive
COc1cccc(NC2=C(NCCO)C(=O)c3ccccc3C2=O)c1	none
COc1ccc(C(=O)N/C(=C\c2cn(S(=O)(=O)N(C)C)c3ccccc23)C(=O)N2CCN(C)CC2)cc1	none
Cc1cc(C)c2cc3c(N)c(C(=O)N4CCc5ccccc5C4)sc3nc2c1	none
COc1cc(C2=NOC(C(=O)N3CCCCCC3)C2)cc(OC)c1OC (stereo not given)	none
CC(C)c1ccc(NC(=O)C(c2ccccc2)N2CCC3(CC2)OCCO3)cc1 (stereo not given)	tim23-1 inh 52 | tim23-1 conf 50
COc1cccc(OC)c1C(=O)Nc1nc2ccc(S(C)(=O)=O)cc2s1	none
O=C(Oc1ccc(=O)n(-c2ccccc2)n1)c1ccc(Cl)cc1	tim23-1 inh 60 | tim23-1 conf 43
COc1ccc(/C=C2\COc3ccccc3C2=O)c(OC)c1	tim23-1 inh 55 | tim23-1 conf 50
O=C(CCCn1c(=S)[nH]c2cc3c(cc2c1=O)OCO3)NCCc1ccccc1Cl	none
Cn1c(SCC(=O)NCC2CCCO2)nnc1-c1ccco1 (stereo not given)	none (no result: NALP1 inh)
Nc1nc(N)nc(-c2ccc([N+](=O)[O-])o2)n1	none (no result: NALP1 inh, NLRP3 yeast inh, tim23-1 inh, TIM10 inh, tim10-1 inh)
CCCNC(=O)c1ccccc1SCc1c(C)noc1C	none
O=C(c1cc2ccccc2oc1=O)N(Cc1ccco1)C1CCS(=O)(=O)C1 (stereo not given)	tim23-1 inh 94 | tim23-1 conf inactive
O=c1c2ccccc2c(-c2n[nH]c(=S)o2)nn1Cc1ccccc1	none
Nc1ccc(-c2ncc(-c3ccccc3)o2)cc1	tim23-1 inh 51 | tim23-1 conf inactive
CC(C)c1ccc(NC(=S)NCCc2c[nH]c3ccccc23)cc1	tim23-1 inh 52 | tim23-1 conf inactive
CC(C)c1nc(NCCO)c(C#N)c2c1CCCC2	tim23-1 inh 54 | tim23-1 conf 39
CC(C)(C)c1csc(NC(=O)c2ccc(Cl)s2)n1	tim23-1 inh 70 | tim23-1 conf 74
COc1ccc(-c2cc3ccccc3[nH]2)cc1	none
